NR3A LBD binder: NR3A (human) ligand-binding domain modulation. NR3A LBD differential scanning fluorimetry, Tm shift; 0% = protein alone, 100% = glycine-bound protein. Tm shift relative to glycine control, % at 25 µM. 340,000 tested, 2.5% active. AID 1259313;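 active means melting temperature shift of at least 10% of the positive control shift, at one fixed dose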
SUMO Mot1 rescue: inhibitors of SUMOylation pathway: yeast Mot1-301 growth rescue; AID 2716; 320,000 tested, 1% active; growth rescue, % at 18.8 µM; S. cerevisiae Mot1-301 growth rescue, ATP luminescence, 38.5C; percent above DMSO median, 100 means doubled;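 active means every valid replicate shows activation above 250% relative to neutral control wells; inactive means the rest, any valid replicate at or below 250%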;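 further: OY570 slx delta 5 strain wells were the positive control but not used for scaling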
NTR1 ag: activates human neurotensin receptor 1; NTR1-U2OS beta-arrestin-GFP spot imaging, agonist mode; activation, % at 20 µM; 330,000 tested, 0.17% active;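 active means activation at or above 40% of the spot to cytoplasm intensity ratio, with at least 20 cells analyzed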;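 further: 0% = DMSO without peptide and 100% = 100 nM NTR1 peptide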
AI-2 QS mod: modulators of Vibrio harveyi AI-2 quorum sensing system | Vibrio harveyi JMH597 AI-2 luminescence/OD600 ratio, 9 h; hits give low values; strain lacks LuxN and CqsS sensors; 0 = neutral-control median | activity change, % at 7.5 µM | 300,000 tested, 0.4% active | AID 2094; in the data active means activity change below about -75%, passing the limit was not always enough;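 further: luminescence divided by OD600 gain over 9 h not by final OD600 alone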
H9c2 protect: modulators protecting cardiomyocytes from myocardial damage. H9c2 cardiomyocytes, H2O2 injury protection, ATPLite, 2 h. AID 588492. 360,000 tested, 0.63% active. protection from H2O2 cell death, % at 20 µM;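 active means compounds giving at least 50% protection of heart cells from peroxide-induced death in the single-dose screen, raw or plate-pattern-corrected value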;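 further: 0% = DMSO wells with peroxide and 100% = DMSO wells without peroxide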
AHR act: activators of human aryl hydrocarbon receptor; AHR-responsive luciferase reporter cells, luminescence; activation, % at 5 µM; 320,000 tested, 2.5% active; AID 2796; in the data active means activation above about 47%;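 further: 0% = vehicle wells and 100% = reference agonist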
AHR act cf: human AHR activation, confirmation; shares compounds with AHR act; human cells, AHR-responsive luciferase reporter, luminescence; activation, % at 9 µM; 2,300 tested, 87% active; AID 2845; in the data active means activation above about 49%;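 further: HepG2 hepatoma cells carrying a DRE-driven firefly luciferase reporter; 0% = vehicle wells and 100% = reference agonist wells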
PXR counter: counter-screen for AHR activators: human PXR activators | 2,300 tested, 88% active | cell-based PXR reporter, luciferase luminescence | AID 434939 | activation, % at 11.6 µM | shares compounds with AHR act; in the data active means activation above about 11%;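 further: human hepatoma DPX-2 cells expressing full-length human PXR; 0% = DMSO and 100% = reference agonist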
Target sequence (O75469 whole entry, looked up): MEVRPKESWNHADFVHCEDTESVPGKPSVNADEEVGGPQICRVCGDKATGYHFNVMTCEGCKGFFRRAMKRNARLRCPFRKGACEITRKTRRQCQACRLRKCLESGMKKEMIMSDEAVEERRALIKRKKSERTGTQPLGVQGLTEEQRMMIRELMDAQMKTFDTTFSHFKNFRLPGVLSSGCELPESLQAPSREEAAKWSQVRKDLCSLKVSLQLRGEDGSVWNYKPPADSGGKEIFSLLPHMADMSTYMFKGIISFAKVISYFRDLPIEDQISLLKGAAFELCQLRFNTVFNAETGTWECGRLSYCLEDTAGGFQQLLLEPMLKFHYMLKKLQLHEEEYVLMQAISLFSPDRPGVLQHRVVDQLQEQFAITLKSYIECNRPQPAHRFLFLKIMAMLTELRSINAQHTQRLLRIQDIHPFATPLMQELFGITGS
* marks the source's active call; other numbers are inactive results; . = not tested or not shown. Shown are actives, neighbours in structure and some others; about 6.2% of the full set was active somewhere.

SMILES	NR3A LBD binder	SUMO Mot1 rescue	NTR1 ag	AI-2 QS mod	H9c2 protect	AHR act	AHR act cf	PXR counter
O=C(COc1ccc(Br)cc1CNCCc1ccccc1)NCc1ccccc1	-2.4	.	22.9	26.6	-11.0	113.7*	89.8*	44.2*
O=C(NCc1ccco1)C(Cc1ccccc1)N1C(=O)c2ccccc2C1=O (stereo not given)	-1.3	492.7	0.1	6.6	9.3	111.7*	92.7*	66.1*
Cc1nc2ccc(NC(=O)[C@H](C)N3C(=O)C4CC=CCC4C3=O)cc2s1 (stereo not given in full)	-1.2	17.2	-1.5	.	-3.0	0.6	.	.
O=C(NCCCO)C(=O)Nc1cc2c3c(c1)CCN3C(=O)CC2	-0.1	168.2	0.3	29.0	-0.9	4.0	.	.
O=C(NCCc1ccccc1)C(=O)NCC1CCCN1S(=O)(=O)c1ccccc1 (stereo not given)	0.5	20.9	0.1	4.9	22.7	-2.2	.	.
COc1cc(NC(=O)CSc2nnc3n2C(C)(C)Cc2ccccc2-3)cc(OC)c1	1.6	11.7	3.0	16.6	3.0	-9.6	.	.
O=C(Nc1ccccn1)c1ccc2ccccc2n1	-2.5	311.0	-1.8	20.1	-18.4	84.2*	167.9*	24.0*
COc1cccc(-n2cnc3scc(-c4cccs4)c3c2=O)c1	-1.1	-11.3	1.9	20.3	8.4	28.7	.	.
Cc1ccc(OCCN2C(=O)c3ccccc3C2=O)cc1	3.7	5.8	2.5	3.4	-0.6	35.6	.	.
CCn1nnnc1SCC(=O)Nc1nc2ccccc2s1	-2.5	397.7	1.2	-1.5	0.6	86.1*	61.1*	42.0*
Cc1ccccc1OCCOC(=O)c1cc(S(=O)(=O)N2CCCCC2)ccc1N1CCOCC1	2.5	0.5	5.3	.	-17.9	-0.7	.	.
COc1cccc(C(=O)NC2=NCCS2)c1	0.1	-2.0	1.8	5.5	-12.6	132.7*	55.2*	13.1*
O=C(CC1CC2CCC1C2)NC1CCCCCCC1 (stereo not given)	-1.0	2.7	1.0	24.6	1.9	1.8	.	.
c1ccc(-c2csc3nnc(SCc4ccc5c(c4)OCO5)n23)cc1	-0.3	9.2	-1.3	15.4	-7.9	83.7*	48.1*	130.4*
O=C(Nc1ccccc1F)Nc1cccnc1Cl	-0.2	-5.7	1.7	10.3	-11.3	3.2	.	.
CCN(CC)CCNc1nc2cc(OC)c(OC)cc2c2nc(-c3ccccc3)nn12	2.2	-5.8	4.4	10.3	8.1	90.4*	16.6	4.6
Cc1cccc2cc(C#N)c(SCCN3CCCCC3)nc12	0.8	97.4	2.3	4.4	.	80.9*	101.2*	47.8*
COCCN(CC(=O)Nc1cc(Cl)ccc1-n1cncn1)Cc1nc2ccccc2c(=O)[nH]1	0.1	0.2	1.3	.	17.7	5.5	.	.
Oc1ccc(-c2csc(Nc3ccccn3)n2)c(O)c1	35.6*	-5.4	12.1	.	-12.3	168.8*	102.8*	14.7*
Cc1c(C(=O)N2c3ccccc3CC2C)oc2ccccc12 (stereo not given)	3.8	-0.2	1.8	1.9	-15.4	85.4*	73.7*	27.5*
N#Cc1c(SCC(N)=O)nsc1SCc1ccc(Cl)cc1	-12.5	222.0	3.3	20.0	-3.5	80.1*	84.2*	36.4*
Cn1c(N)c(NC(=S)NC2CCCCC2)c(=O)n(C)c1=O	9.8	.	.	.	1.2	.	.	.
N=c1n(CC(=O)c2ccc(Br)cc2)c2ccccc2n1Cc1ccccc1	-7.5	11.1	15.6	.	-28.5	124.2*	81.3*	46.4*
O=C(Nc1cccnc1)Nc1cc(Cl)cc(Cl)c1	20.6*	-3.7	3.6	9.6	-28.4	113.0*	61.8*	.
O=C(Nc1ccc(F)c(Cl)c1)c1cccnc1	0.3	0.3	1.0	.	-1.6	15.0	.	.
SMILES	NR3A LBD binder	SUMO Mot1 rescue	NTR1 ag	AI-2 QS mod	H9c2 protect	AHR act	AHR act cf	PXR counter
Cc1ccc(NC(=S)c2nc3ccccc3s2)cc1	4.2	-3.6	7.1	9.4	-29.0	81.9*	58.2*	17.9*
O=C(C=Cc1ccccc1Cl)c1ccccc1	-37.2	.	.	.	-2.1	.	.	.
Cc1nc2cc(-c3ccc(Cl)cc3)nn2c(NCCN(C)C)c1C	1.3	3.9	-1.1	6.9	-0.5	113.5*	101.9*	14.5*
Cc1oc2cc(OC(=O)c3ccco3)ccc2c(=O)c1-c1nc2ccccc2n1C	-6.6	-8.4	8.3	15.1	6.6	105.7*	1.5	19.8*
COc1ccccc1N(C)S(=O)(=O)c1ccc(C(=O)Nc2ccc(C)cc2C)cc1	-1.6	.	-0.1	.	0.5	.	.	.
Cn1c(=O)c2c(nc(/C=C/c3cccc(Cl)c3)n2C)n(C)c1=O	-1.7	9.4	4.0	-7.1	.	86.0*	54.7*	.
Cc1ccc(C)n1-c1nnc(N2CCC(C(=O)NCCCN3CCN(C)CC3)CC2)s1	-0.8	-4.7	5.8	15.2	9.2	-1.5	.	.
CCn1cc(Br)c(C(=O)Nc2ccc(Cl)cc2Cl)n1	-5.9	-27.0	5.6	14.1	-9.0	81.8*	126.5*	11.3*
COc1cc(C2NC(=O)NC(C)=C2C(=O)OC2CCCCC2)cc(Cl)c1O (stereo not given)	0.1	39.8	1.5	2.6	-5.3	0.4	.	.
Cc1cnc(C(=O)N(c2ccc(N3CCOCC3)cc2)C2C(=O)Nc3ccccc3N=C2c2ccc(F)cc2)cn1 (stereo not given)	.	.	.	.	5.4	.	.	.
Cc1cc(OCCn2ccnc2)cc(C)c1Cl	-2.5	2.9	1.0	11.1	-4.8	80.4*	55.1*	15.5*
Cn1c(C(=O)O)c(S(=O)(=O)c2ccc(Cl)cc2)c2ccccc21	3.2	3.7	-0.9	16.9	5.2	4.1	.	.
O=C(CC1Nc2cccc3cccc(c23)NC1=O)Nc1ccccc1 (stereo not given)	-4.6	-9.4	-0.7	11.8	16.7	135.8*	99.1*	78.8*
CCN1CCc2nc3ccccc3c(C(=O)Nc3ccc(F)cc3)c2C1	-0.4	-2.5	-0.2	13.1	-1.2	94.0*	63.0*	26.4*
O=C(NCc1ccccc1)c1cc(C2CCCCN2C(=O)c2cccs2)on1 (stereo not given)	.	.	.	.	0.9	.	.	.
COc1ccc2nccc(/C=C/c3ccnc4ccc(OC)cc34)c2c1	1.4	247.6	1.6	14.4	-1.1	104.8*	95.6*	33.7*
O=C(NCC(c1ccco1)N1CCCCC1)c1cccc(S(=O)(=O)Nc2ccc(F)cc2)c1 (stereo not given)	2.6	.	-0.4	.	-3.4	.	.	.
N#CCCN(C(=O)CSc1nc2ccccc2c(=O)[nH]1)c1ccc(F)cc1	-1.6	2.5	-1.3	.	48.1	1.3	.	.
Cc1ccc(S(=O)(=O)N(C)C)cc1NC(=S)NC12CC3CC(CC(C3)C1)C2	-8.1	.	.	9.2	-10.9	.	.	.
O=c1c(-c2ccc(Cl)cc2)cnc2n1CCS2	0.0	0.5	0.3	-4.2	-6.1	115.9*	130.5*	52.6*
CCN(CC(=O)NCCCN1CCOCC1)S(=O)(=O)c1ccc(F)cc1	-0.6	10.0	0.4	7.6	1.6	-1.4	.	.
CS(=O)(=O)c1ccccc1-c1nnc(NC(=O)c2ccc3ncsc3c2)o1	0.5	9.9	-0.4	3.8	8.9	9.2	.	.

Source: PubChem BioAssay (several laboratories)
